Assay results reported in PubChem BioAssay.
Records with an inconclusive call do not appear. Activity calls are given as the source filed them.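 How the source made its calls, unless noted: active means Her2 level under about 52% in both replicate screens, with viability over 70% of control (limit read from the data); inconclusive means Her2 under the limit in one screen only, or viability under 70%; inactive means Her2 level above the set limit.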

Tests used:
[1] = Her2 expression decrease, cell viability multiplex – SKBR3 breast tumor cells, AlphaScreen, ATP viability, primary screen (AID 461); details: SKBR3 Her2 protein level, 18-24 h, measured here: SKBR3 viability, ATP luminescence, at 10 µM;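 on Her2 level: lower value means less Her2 protein in the cells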;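 on viability: percent of carrier control wells set as 100% viability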
[2] = target: Receptor tyrosine-protein kinase erbB-2 (Homo sapiens) (UniProt P04626); experiment: as above; details: 18-24 h, at 10 µM, stronger effect = lower value
[3] = reduced viability of SK-BR-3 breast cancer cells – cell-based, 24 h, human, pilot screen (AID 572;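 active means viability at or below 10% of carrier control in both of two separate runs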;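 further: compound exposure lasted between 18 and 24 h rather than exactly 24 h; 100% = carrier-treated control wells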); details: SK-BR-3 viability, CellTiter-Glo luminescence, at 10 µM, stronger effect = lower value
[4] = HUVEC growth inhibition – cell-based, human, primary screen (AID 575;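 active means viability at or below 30% in both replicate assays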;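 further: 100% = median of untreated cell wells with 0.1% DMSO on each plate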); details: HUVEC proliferation, CellTiter-Glo luminescence, 72 h; at 10 µM; stronger effect = lower value
[5] = H69AR cell proliferation blockers – human, duplicate replicates, primary screen (AID 580;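 active means viability at or under a set limit in both replicates, limit being median viability minus 3 SD, cut at about 48% in these data, passing the limit was not always enough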;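 further: 100% = mean luminescence of untreated wells and 0% = no signal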); details: H69AR lung tumor cells viability, ATP luminescence, 72 h; at 10 µM; stronger effect = lower value
[6] = MRP1 drug-resistance reversers in H69AR cells – cell-based, doxorubicin co-treatment, pilot screen (AID 601;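 active means viability loss from added drug above about 55%, and viability with drug at most 40%, in both replicates, limit read from the data, passing the limit was not always enough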); details: CellTiter-Glo, 72 h, at 10 µM; for differential viability (reversal): stronger effect = higher value
[7] = yeast transport mutant growth inhibition pilot in 384-well plates, post-Golgi transport modulator project (AID 636; in the data active means inhibition above about 31%); details: absorbance 615 nm, about 18 h, stronger effect = higher value
[8] = growth suppression of yeast trafficking mutant, preliminary HTS, modulators of trafficking downstream of Golgi apparatus project, 1536-format plate, OD 615 nm (AID 637; in the data active means inhibition above about 30%); details: yeast transport mutant growth, absorbance 615 nm, 18 h; stronger effect = higher value
[9] = S. cerevisiae growth inhibition in permissive medium (OD615), pilot counter-assay for S. cerevisiae lifespan shortening project, permissive growth control (AID 705;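 active means growth inhibition above 25% in both replicates, a cutoff set 3 SD above the mean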); details: OD615, 24 h, at 10 µM, stronger effect = higher value
[10] = S. cerevisiae growth inhibition in restrictive medium, OD615, pilot screen, restrictive growth control, yeast lifespan reduction project (AID 706;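 active means growth inhibition above a set limit, 3 SD over mean compound inhibition, in both replicates, cut at about 43% in these data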;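 further: modified DeaD lifespan yeast strain shifted to restrictive glucose medium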); details: OD615, 48 h, at 10 µM, stronger effect = higher value
[11] = doxorubicin toxicity protection in MRP-1 cells – H69AR cells, CellTiter-Glo, duplicate, MRP-1 activator project, pilot screen (AID 807;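 active means viability increase at or above a cutoff of the median across tested compounds plus 3 SD, cut at about 8.5% in these data, passing the limit was not always enough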;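 further: compound pretreatment 18-22 h then 72 h combined with doxorubicin; 0% = doxorubicin alone and 100% = vehicle without doxorubicin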); details: H69AR viability with doxorubicin, CellTiter-Glo luminescence; at 10 µM; stronger effect = higher value
[12] = viability of HCT116 without oncogenic beta-catenin – human colon tumor cells, pilot screen (AID 823;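 active means cell viability at or below a set limit in both duplicate runs, the limit being the all-compound median minus 4 SD, cut at about 23% in these data, passing the limit was not always enough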;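 further: 0% = wells killed by 20 µM Hyamine and 100% = untreated DMSO cell wells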); details: HCT116 beta-catenin knockout viability, CellTiter-Glo, 60 h; at 10 µM; stronger effect = lower value
[13] = viability of PTEN-null HCT116 cells – cell-based, HCT116 clonal line, CellTiter-Glo, pilot screen (AID 824;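 active means viability at or below 27.92% in each of two runs, the all-compound median minus 4 SD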;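 further: 0% = 20 µM Hyamine control and 100% = vehicle cell control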); details: HCT116 PTEN-deleted viability, 60 h, at 10 µM, stronger effect = lower value
[14] = RAM pathway blockade in budding yeast – dse1pr::URA3 reporter, 5-FOA selection, pilot screen (AID 869;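 active means inhibition over a set limit, the all-compound mean plus 3 SD, in both replicate runs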;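 further: 0% = DMSO wells with no growth and 100% = 10 µM 1-NA-PP1 with full growth; RAM network block rescues cells from 5-FOA so hits raise OD615 growth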); details: S. cerevisiae dse1pr::URA3 5-FOA growth, OD615, 2 d; at 10 µM; stronger effect = higher value; strain carries analog-sensitive mutant Cbk1 kinase
[15] = RAM signaling pathway blockade in yeast – S. cerevisiae, Pdr1DBD-CYC8 efflux-inhibited sensitized strain, primary screen (AID 1298;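 active means RAM network inhibition above 8.4% in each of two replicates, 3 SD over the compound average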;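 further: 0% = DMSO untreated cells without growth and 100% = 10 µM 1-NA-PP1 full growth; higher means more yeast growth rescued from 5-FOA killing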); details: S. cerevisiae cbk1-as DSE1-URA3 strain, 5-FOA growth OD615, 2 d; at 50 µM; stronger effect = higher value
[16] = H69AR cells + 2 uM doxorubicin, measured here: viability with 2 uM doxorubicin, stronger effect = lower value
[17] = H69AR cells, compound alone cytotoxicity

Chain of Receptor tyrosine-protein kinase erbB-2 (Homo sapiens) (P04626 whole entry, looked up): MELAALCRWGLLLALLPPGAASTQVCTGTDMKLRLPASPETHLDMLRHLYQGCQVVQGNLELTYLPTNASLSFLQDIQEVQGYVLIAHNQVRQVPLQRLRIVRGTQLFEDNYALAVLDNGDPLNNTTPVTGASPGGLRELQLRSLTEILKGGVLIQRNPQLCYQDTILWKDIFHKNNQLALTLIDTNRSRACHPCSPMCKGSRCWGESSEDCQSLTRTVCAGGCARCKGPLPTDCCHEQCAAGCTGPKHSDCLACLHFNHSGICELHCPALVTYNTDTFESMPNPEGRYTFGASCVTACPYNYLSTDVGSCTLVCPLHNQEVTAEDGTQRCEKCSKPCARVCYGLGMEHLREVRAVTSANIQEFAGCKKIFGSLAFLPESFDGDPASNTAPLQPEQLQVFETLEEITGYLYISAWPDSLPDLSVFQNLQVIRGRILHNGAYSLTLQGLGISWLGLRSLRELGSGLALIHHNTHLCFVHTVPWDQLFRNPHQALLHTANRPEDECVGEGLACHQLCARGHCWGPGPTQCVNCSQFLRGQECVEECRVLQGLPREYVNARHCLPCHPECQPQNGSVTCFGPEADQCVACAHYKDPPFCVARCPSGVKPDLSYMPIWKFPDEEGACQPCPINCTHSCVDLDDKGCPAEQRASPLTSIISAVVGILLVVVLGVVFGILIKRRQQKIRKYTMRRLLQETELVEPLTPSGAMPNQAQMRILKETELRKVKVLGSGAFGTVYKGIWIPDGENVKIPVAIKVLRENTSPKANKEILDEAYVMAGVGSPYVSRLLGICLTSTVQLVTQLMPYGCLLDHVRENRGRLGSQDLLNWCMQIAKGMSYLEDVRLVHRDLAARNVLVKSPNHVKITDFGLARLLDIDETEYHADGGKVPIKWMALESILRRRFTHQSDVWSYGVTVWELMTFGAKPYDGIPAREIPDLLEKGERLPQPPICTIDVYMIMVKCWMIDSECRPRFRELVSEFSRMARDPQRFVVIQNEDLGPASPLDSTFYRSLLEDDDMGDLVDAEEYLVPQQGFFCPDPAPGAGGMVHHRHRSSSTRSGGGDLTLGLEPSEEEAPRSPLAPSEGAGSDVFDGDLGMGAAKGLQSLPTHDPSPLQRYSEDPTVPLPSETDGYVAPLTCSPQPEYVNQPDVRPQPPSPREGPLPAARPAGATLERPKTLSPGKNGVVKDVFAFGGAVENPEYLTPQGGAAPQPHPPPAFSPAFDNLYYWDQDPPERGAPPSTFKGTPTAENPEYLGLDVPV

SMILES | viability [1] | Her2 level [2] | viability [3] | viability [4] | viability [5] | differential viability (reversal) ([6]; H69AR cells + 2 uM doxorubicin) | viability [6, 16] | viability [6, 17] | inhibition [7] | inhibition [8] | growth inhibition [9] | growth inhibition [10] | viability increase [11] | viability [12] | viability [13] | inhibition [14] | RAM network inhibition [15]
NC(=O)C1CCN(C(=O)c2cc3n(n2)C(C(F)(F)F)CC(c2ccco2)N3)CC1 (stereo not drawn) | 84% | 99.5% (inactive) | 84% (inactive) | 104% (inactive) | 85% (inactive) | -0.83% (inactive) | 85.8% | 85% | -0.93% (inactive) | -4.67% (inactive) | -7% (inactive) | -1.27% (inactive) | -1.57% (inactive) | 97% (inactive) | 97.4% (inactive) | 2.2% (inactive) | 0.98% (inactive)
Cn1c(=O)oc2cc(S(=O)(=O)N3CCCC(C(=O)NCC4COc5ccccc5O4)C3)ccc21 (stereo not drawn) | 77% | 79.5% (inactive) | 77% (inactive) | 83.6% (inactive) | 94% (inactive) | 3.15% (inactive) | 90.9% | 94% | 0.8% (inactive) | -2.79% (inactive) | -11.9% (inactive) | -20.4% (inactive) | 3.09% (inactive) | 86% (inactive) | 90.4% (inactive) | 0.04% (inactive) | 4.73% (inactive)
O=C(Cn1cc2c(n1)CCCCC2)N1CCc2ccccc21 | 85.5% | 95.5% (inactive) | 85.5% (inactive) | 67.6% (inactive) | 87.8% (inactive) | -3.99% (inactive) | 91.8% | 87.8% | -1.33% (inactive) | -7.87% (inactive) | -4.03% (inactive) | -4.38% (inactive) | -2.66% (inactive) | 66.4% (inactive) | 81% (inactive) | 2.15% (inactive) | 1.83% (inactive)
Cc1cccc(-n2ncc3c(NCCCO)ncnc32)c1 | 95.5% | 118% (inactive) | 95.5% (inactive) | 86.4% (inactive) | 88.3% (inactive) | 7.59% (inactive) | 80.7% | 88.3% | 2.4% (inactive) | -2.5% (inactive) | -12.1% (inactive) | -8.93% (inactive) | 0.27% (inactive) | 112% (inactive) | 104% (inactive) | 0.64% (inactive) | -0.67% (inactive)
COC(=O)C1(C#N)C(c2ccccc2)C1(C(=O)OC)C(=O)OC (stereo not drawn) | 117% | 90% (inactive) | 117% (inactive) | 105% (inactive) | 102% (inactive) | 11.3% (inactive) | 90.8% | 102% | -3.47% (inactive) | 0.65% (inactive) | -6.71% (inactive) | -6.54% (inactive) | -1.92% (inactive) | 77.4% (inactive) | 97.7% (inactive) | 1.43% (inactive) | 2.51% (inactive)
CCOc1cccc(-c2nnc3n2N=C(c2cc(OC)ccc2OC)CS3)c1 | 104% | 83.5% (inactive) | 104% (inactive) | 42.4% (inactive) | 13.5% (active) | -60.8% (inactive) | 74.2% | 13.5% | -5.87% (inactive) | 1.75% (inactive) | 16.2% (inactive) | 50.3% (active) | -3.98% (inactive) | 19.4% (active) | 21.2% (active) | 1.96% (inactive) | 6.09% (inactive)
CNC(=O)c1ccsc1NC(=O)c1ccccc1 | 88.5% | 74% (inactive) | 88.5% (inactive) | 83.8% (inactive) | 80.8% (inactive) | -3.68% (inactive) | 84.5% | 80.8% | -4.8% (inactive) | -3.5% (inactive) | 14.6% (inactive) | 14.5% (inactive) | -0.77% (inactive) | 102% (inactive) | 95.2% (inactive) | 1.97% (inactive) | -1.39% (inactive)
CCN(CC)C(=O)C1CCCc2c1[nH]c1ccc(Cl)cc21 (stereo not drawn) | 102% | 91% (inactive) | 102% (inactive) | 67.1% (inactive) | 76.6% (inactive) | 5.98% (inactive) | 70.6% | 76.6% | 8.13% (inactive) | 44% (active) | -16% (inactive) | -4.67% (inactive) | -4.93% (inactive) | 66.5% (inactive) | 60.8% (inactive) | 0.455% (inactive) | 1.57% (inactive)
COC(=O)c1oc2ccc(Br)cc2c1NC(C)=O | 94% | 81% (inactive) | 94% (inactive) | 96.1% (inactive) | 98.2% (inactive) | 3.47% (inactive) | 94.7% | 98.2% | -4% (inactive) | 1.33% (inactive) | -7.17% (inactive) | 0.76% (inactive) | 1.21% (inactive) | 102% (inactive) | 98.4% (inactive) | 0.08% (inactive) | 2.66% (inactive)
N#Cc1cnc2sc3ccccc3n2c1=N | 99% | 114% (inactive) | 99% (inactive) | 69% (inactive) | 87.7% (inactive) | -2.73% (inactive) | 90.5% | 87.7% | -3.07% (inactive) | 3.06% (inactive) | 0.55% (inactive) | 12.3% (inactive) | -1.27% (inactive) | 94.4% (inactive) | 95.9% (inactive) | -0.405% (inactive) | 5.97% (inactive)
Cc1onc(-c2c(Cl)cccc2Cl)c1C(=O)NCC1CCCO1 (stereo not drawn) | 111% | 104% (inactive) | 111% (inactive) | 97.7% (inactive) | 111% (inactive) | 16% (inactive) | 95.2% | 111% | -4.59% (inactive) | -5.74% (inactive) | 6.24% (inactive) | -5.78% (inactive) | -1.12% (inactive) | 91.7% (inactive) | 92.9% (inactive) | -1.21% (inactive) | -0.45% (inactive)
COc1ccccc1N1CCN(C(=O)c2cc(C3CC3)on2)CC1 | 84% | 110% (inactive) | 84% (inactive) | 80.8% (inactive) | 86.5% (inactive) | -6.73% (inactive) | 93.2% | 86.5% | -0.64% (inactive) | -3.5% (inactive) | -9.72% (inactive) | 0.825% (inactive) | 0.32% (inactive) | 98.5% (inactive) | 103% (inactive) | 0.905% (inactive) | 2.48% (inactive)
CCCc1cc(=O)oc2c(C)c3occ(C)c3cc12 | 112% | 99.5% (inactive) | 112% (inactive) | 64.8% (inactive) | 98.2% (inactive) | 4.94% (inactive) | 93.3% | 98.2% | -0.68% (inactive) | -3.02% (inactive) | -2.79% (inactive) | 0.83% (inactive) | -4.59% (inactive) | 77.4% (inactive) | 79.5% (inactive) | 3.16% (inactive) | 3.02% (inactive)
Nc1nc2n(n1)C(c1c(F)cccc1Cl)CC(c1ccc(F)cc1)N2 (stereo not drawn) | 102% | 91.5% (inactive) | 102% (inactive) | 103% (inactive) | 86.2% (inactive) | -3.43% (inactive) | 89.6% | 86.2% | -5.2% (inactive) | 0.33% (inactive) | -4.67% (inactive) | 0.29% (inactive) | -2.4% (inactive) | 89.7% (inactive) | 86.9% (inactive) | 0.17% (inactive) | 3.18% (inactive)
